# Measured values reported in PubChem BioAssay (Tox21).
# A number with no mark means an inactive call. Active and inactive are the calls of the source. Calls follow the shape of the full dose curve.
# Molecular target: Gonadotropin-releasing hormone receptor (Homo sapiens) (UniProt P30968)
# Assay: Human gonadotropin-releasing hormone receptor (GnRHR) small molecule agonists, calcium flux assay in GnRHR-HEK293 cells (AID 1920063); also: nearly all actives have a fitted effect of over 35% in size
# Conditions: calcium flux fluorescence, agonist mode; series mostly up to 57.6 µM; activity change: at the top concentration
# Description: National Center for Advancing Translational Sciences [NCATS]
# Division of Preclinical Innovation [DPI]
# U.S. Environmental Protection Agency [EPA]
# National Institutes of Environmental Health Sciences [NIEHS]
# National Toxicology Program [NTP]
# U.S. Food and Drug Administration [FDA]
# Gonadotropin-releasing hormone receptor (GnRHR) is a G-protein-coupled receptor (GPCR) and acts (through phospholipase C) to increase intracellular inositol trisphosphate and then release intracellular calcium stores. Cell-based GnRHR-Hek293 calcium influx assay is using HEK293 cells that have been genetically engineered to express the human GnRHR, which activity can be measured by calcium signaling. A compound/drug can activate (agonist) GnRHR that can be monitored by levels of intracellular calcium.
# GnRHR-HEK293 cells developed by Codex Corp contain human GnRHR reporter gene, which was stably integrated into HEK 293 cells. The compound activation can be detected by fluorescence intensity via calcium flux assay. This cell line has been used to screen the Tox21 10K compound library to identify GnRHR agonists.
# GnRHR-Hek293 cells were dispensed at 1500cells/4uL/well in 1536-well black wall/clear bottom plates using a multidrop dispenser. After the assay plates were incubated at a 37 C/5% CO2 incubator for 18 hours, 4 uL of Calcium Dye Solution was added to each well. The plates were incubated at 37 C for 1 hour. For agonist mode, 23 nL of compounds dissolved in DMSO, positive controls or DMSO only was transferred to the assay plate by a pin tool station. The fluorescence intensity in the plates was measured using FDSS 7000EX kinetic plate reader with a filter set of Ex/Em=480/540 for 3 min at 1 sec intervals. Each test compound was measured at 15 concentrations and in triplicates.
# % is scaled to controls: 0 for no effect and ±100 for the full control effect.
# Gonadotropin-releasing hormone receptor (Homo sapiens), sequence (P30968 whole entry, looked up): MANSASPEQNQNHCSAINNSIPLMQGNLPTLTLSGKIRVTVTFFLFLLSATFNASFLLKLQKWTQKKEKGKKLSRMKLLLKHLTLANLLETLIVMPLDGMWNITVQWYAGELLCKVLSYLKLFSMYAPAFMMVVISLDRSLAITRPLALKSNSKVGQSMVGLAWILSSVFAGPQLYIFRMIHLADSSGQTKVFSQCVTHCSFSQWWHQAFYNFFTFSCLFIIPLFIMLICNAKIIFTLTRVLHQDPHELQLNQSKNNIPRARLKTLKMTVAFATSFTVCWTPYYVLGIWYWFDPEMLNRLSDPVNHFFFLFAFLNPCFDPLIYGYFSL
SMILES,activity change,Potency
CC(C)c1ccc(C=O)cc1,-0.582%,–
CC1CCc2nccnc21 (stereo not given),-1.07%,–
O=C1CCN(c2ccccc2)N1,-0.0774%,–
Cc1ccccc1OCC(O)CO (stereo not given),"-0.349% [at 26.4 µM, stronger effect = higher value]",–
CCCCSCCCC,1.05%,–
Nc1cc([N+](=O)[O-])ccc1Cl,0.08%,–
COC(c1ccccc1)(c1ccccc1)[C@H](Oc1nc(C)cc(C)n1)C(=O)O,"-1.79% [at 26.4 µM, stronger effect = higher value]",–
CC(C)c1cccc(C(C)C)c1N,-0.674%,–
Cc1ccc(C(C)c2ccc(C)c(C)c2)cc1C,0.483%,–
O=c1[nH][nH]c(=O)c2cc([N+](=O)[O-])ccc12,-1.56%,–
COc1ccc2cc1Oc1cc3c(cc1OC)CC[N+](C)(C)[C@H]3Cc1ccc(cc1)Oc1c(OC)c(OC)cc3c1[C@@H](C2)[N+](C)(C)CC3,"0.0399% [at 26.4 µM, stronger effect = higher value]",–
CCC(C)(C)C,1.26%,–
CC[C@H](C)[C@@H](C(=O)O)n1sc2ccccc2c1=O,-0.918%,–
CC(C)CC(C)(N)C#N (stereo not given),-0.0147%,–
CCC(C)C(=O)OCCc1ccccc1 (stereo not given),-0.49%,–
CC(C)(C)c1nnc(NS(=O)(=O)c2ccc(N)cc2)s1,"-0.278% [at 26.4 µM, stronger effect = higher value]",–
O=C1NC2NC(=O)NC2N1 (stereo not given),-0.42%,–
CCCCCCCC/C=C\CCCCCCCC(=O)OCCCC,"1.13% [at 11.8 µM, stronger effect = higher value]",–
CCCCCCCCCCCCCCCC,-0.0082%,–
COc1ccc(C(=O)NCc2ccc(OCCN(C)C)cc2)cc1OC,"2.45% [at 26.4 µM, stronger effect = higher value]",–

SMILES,activity change,Potency
CC(=C(CCOC(=O)C(C)C)SSC(CCOC(=O)C(C)C)=C(C)N(C=O)Cc1cnc(C)nc1N)N(C=O)Cc1cnc(C)nc1N,"-0.675% [at 26.4 µM, stronger effect = higher value]",–
Oc1ccc(C(c2ccc(O)cc2)C(Cl)(Cl)Cl)cc1,–,inactive
CC1(C)[C@H](C(=O)OCc2cccc(Oc3ccccc3)c2)[C@@H]1C=C(Cl)Cl,-0.195%,–
CC1(C)O[C@@H]2C[C@H]3[C@@H]4C[C@H](F)C5=CC(=O)C=C[C@]5(C)[C@@]4(F)[C@@H](O)C[C@]3(C)[C@]2(C(=O)CO)O1,–,inactive
CC12CCC(C(=O)C1=O)C2(C)C (stereo not given),-0.131%,–
O=c1oc2c(O)c(O)cc3c(=O)oc4c(O)c(O)cc1c4c23,"0.294% [at 11.8 µM, stronger effect = higher value]",–
[O-][n+]1ccc(Cl)cc1,-0.422%,–
CC(=O)N(CC(O)CO)c1c(I)c(C(=O)NCC(O)CO)c(I)c(C(=O)NCC(O)CO)c1I (stereo not given),"2.87% [at 26.4 µM, stronger effect = higher value]",–
Cc1cn([C@H]2C[C@H](F)[C@@H](CO)O2)c(=O)[nH]c1=O,"-1.53% [at 26.4 µM, stronger effect = higher value]",–
NC(=S)N/N=C/c1cccnc1,"0.0417% [at 26.4 µM, stronger effect = higher value]",–
Cc1cnccn1,0.232%,–
CCC(=O)OCc1ccccc1,-0.32%,–
CC1OC1C1CCC2(C)OC2C1 (stereo not given),-0.228%,–
CNc1ccccc1,0.197%,–
CC/C=C\CCO,1.85%,–
CC[C@]12CCCN3CCc4c(n(c5ccccc45)[C@@](O)(C(=O)OC)C1)[C@@H]32,"11.7% [at 26.4 µM, stronger effect = higher value]",–
CCOC(=O)CCC(C)=O,-0.528%,–
CCn1c2ccccc2c2ccccc21,-0.115%,–
Cc1ccc(N)cc1[N+](=O)[O-],0.0419%,–
C=CC(=O)OCC(CO)(COC(=O)C=C)COC(=O)C=C,–,inactive
